Laboratory results as given in PubChem BioAssay (Tox21).
Results filed as inconclusive are left out. The source made the active and inactive calls. The call rests on the fitted dose curve.

Experiment: qHTS assay to identify small molecule antagonists of the sonic hedgehog signaling (Shh) pathway (AID 1259369); further: nearly all actives have a fitted effect of over 45% in size
Conditions: NIH/3T3 Gli1-Luc reporter, Shh antagonist, luminescence 24 h; series mostly up to 92.4 µM; activity change, negative = inhibition: at the top concentration
Excerpt: U.S. Tox21 Program National Center for Advancing Translational Sciences [NCATS] NIH Chemical Genomics Center [NCGC] U.S. Environmental Protection Agency [EPA] National Institutes of Environmental Health Sciences [NIEHS] National Toxicology Program [NTP] U.S. Food and Drug Administration [FDA] Tox21 Assay Overview: The sonic hedgehog (Shh) pathway is essential for normal embryonic development. Dysregulation of the Shh pathway can cause severe developmental defects in organs. Therefore chemicals that interfere with the pathway are potential developmental toxicants. A cell line designated 3T3Gli1-Luc (DMB/OARSA/CFSAN/FDA, Laurel, MD), a NIH/3T3 derived clone containing stably integrated Gli1-Luc reporter is used to detect chemical interference of the Shh pathway, by changes in the expression of the firefly Luc gene under the control of the Gli1 transcriptional response element. This cell line was used to screen Tox21 libraries for identifying and prioritizing the potential developmental toxicants that interfere Shh pathway. Conditioned medium-stimulated mode was used to screen for chemicals inhibiting Shh signaling.
Tox21 Assay Protocol Summary: 3T3 Gli1-Luc cells were dispensed at 2,000 per well in 5uL of culture medium into white solid bottom 1536-well plates (Greiner Bio-One, Monroe, NC) using a Multidrop Combi (Thermo Scientific, Waltham, MA) dispenser. The assay plates were incubated at 37 C and 5% CO2 for 4hr, and then 23nL of compounds dissolved in DMSO and positive control were transferred using a Pintool station (Wako, San Diego, CA). The compound transfer was followed by the addition of 1ul conditioned medium or assay buffer using two separate tips of Flying Reagent Dispenser (FRD, Aurora Discovery, San Diego, CA). The assay plates were incubated at 37C and 5% CO2 for 24hr. For luciferase read, 4uL of Amplite Luciferase reporter gene assay reagent (AAT Bioquest, Inc. Sunnyvale, CA) was added to each well of the assay plates using FRD and incubated at room temperature for 30min. The luminescence signal was measured using a ViewLux plate reader (Perkin Elmer, Shelton, CT).
On the % scale 0 is the no-effect control and ±100 the full control effect; potency means the concentration at half of the fitted maximal effect.

| SMILES | activity change, negative = inhibition | Potency |
| --- | --- | --- |
| FC(F)(F)C(F)(F)C(F)(F)C(F)(F)C(F)(F)C(F)(F)C(F)(F)C(F)(F)C(F)(F)C(F)(F)F | -15.5% [at 8.39 µM] (inactive) | – |
| CCCCCC[C@@H](CCC)C(=O)O | -11.2% [at 42.5 µM] (inactive) | – |
| CC(C)c1cccc(O)c1 | 2.94% (inactive) | – |
| C#CC(O)CCCCC (stereo not given) | 7.05% (inactive) | – |
| NS(=O)(=O)c1cc2c(cc1Cl)NC(CSCc1ccccc1)=NS2(=O)=O | 17.9% [at 42.5 µM] (inactive) | – |
| C1C2OC2C2C1C1CC2C2OC12 (stereo not given) | 23.6% (inactive) | – |
| Cc1onc(-c2ccccc2)c1-c1ccc(S(N)(=O)=O)cc1 | – | 18.8 µM (active) |
| NC(=S)Nc1cccc2ccccc12 | 0.0462% [at 8.39 µM] (inactive) | – |
| CCCCCCOC(=O)CC(CC(=O)OCCCCCC)(OC(=O)CCC)C(=O)OCCCCCC | 21.4% (inactive) | – |
| CCCCCCCCCCCCCCCCCC(=O)OCCCCCCCCCCCCCC(C)C | 8.91% (inactive) | – |
| O=C(O)CCNC(=O)c1ccc(N=Nc2ccc(O)c(C(=O)O)c2)cc1 | -6.44% [at 42.5 µM] (inactive) | – |
| CCCOCC(C)OCC(C)O (stereo not given) | 14% (inactive) | – |
| COC(=O)CCCC(=O)O | 0% (inactive) | – |
| COc1ccc2cc(C=O)ccc2c1 | 19.5% [at 42.5 µM] (inactive) | – |
| C=CCSCC1Nc2cc(Cl)c(S(N)(=O)=O)cc2S(=O)(=O)N1 (stereo not given) | -1.16% [at 42.5 µM] (inactive) | – |
| CCCc1ccccc1O | 9.59% (inactive) | – |
| COc1cc(CCC(C)=O)ccc1O | -15.9% (inactive) | – |
| COC(C(=O)O)c1ccccc1 (stereo not given) | 0% (inactive) | – |
| [O-][N+](=Nc1ccccc1)c1ccccc1 | 17.6% (inactive) | – |
| CCCCc1ccc2cccc(S(=O)(=O)O)c2c1 | 14.6% (inactive) | – |

| SMILES | activity change, negative = inhibition | Potency |
| --- | --- | --- |
| CC(C=O)Cc1ccc(C(C)C)cc1 (stereo not given) | 0.831% (inactive) | – |
| NCC[C@H](O)C(=O)N[C@@H]1C[C@H](N)[C@@H](O[C@H]2O[C@H](CN)[C@@H](O)[C@H](O)[C@H]2O)[C@H](O)[C@H]1O[C@H]1O[C@H](CO)[C@@H](O)[C@H](N)[C@H]1O | 22.5% [at 0.349 µM] (inactive) | – |
| CC(=O)OC(C)(C)C | 3.55% (inactive) | – |
| Nc1cc(N)cc(C(=O)O)c1 | 0% (inactive) | – |
| CCCCC=O | 23.8% (inactive) | – |
| CO[Si](CCCNCCC[Si](OC)(OC)OC)(OC)OC | 4.51% (inactive) | – |
| Cc1ccc(Nc2ccc(O)c3c2C(=O)c2ccccc2C3=O)cc1 | 0.212% (inactive) | – |
| CN(C)N=Nc1ccccc1 | 0% (inactive) | – |
| Cc1ccccc1Br | 24.4% (inactive) | – |
| C1COCCO1 | 18.1% (inactive) | – |
| OCCN1C[C@H](O)[C@@H](O)[C@H](O)[C@H]1CO | -0.397% [at 42.5 µM] (inactive) | – |
| COc1nc(C)nc(N)n1 | -23.4% (inactive) | – |
| CCN1CCN(c2cc3c(cc2F)c(=O)c(C(=O)O)cn3C2CC2)CC1 | 22.6% [at 42.5 µM] (inactive) | – |
| CC1(C)SC(C)(C)SC(C)(C)S1 | 6.6% (inactive) | – |
| O=C(CCOCCOCCOCCOCCC(=O)Nc1c(I)cc(I)c(C(=O)O)c1I)Nc1c(I)cc(I)c(C(=O)O)c1I | 18.7% [at 42.5 µM] (inactive) | – |
| C=CC(=O)N1CCOCC1 | 7.3% (inactive) | – |
| COc1ccc(NC(C)=O)cc1 | -1.01% (inactive) | – |
| CCO[Si](CCCN=C=O)(OCC)OCC | 27.3% (inactive) | – |
| N#CCc1ccccc1[N+](=O)[O-] | 2.97% (inactive) | – |
| CCN1CCCC1CNC(=O)c1cc(S(N)(=O)=O)ccc1OC (stereo not given) | -17.7% (inactive) | – |
